Rows were chosen to be rich in hits. Some 11% of all compounds tested hit in one or more screens of this group.
OTUD3 block = blocks human OTUD3 ubiquitin-rhodamine cleavage; Q5T2D3; hit rate 0.7% among 47,000; inhibition, % at 25 µM; purified OTUD3, Ub-rhodamine fluorescence, 2 h
USP30 inh = blocks human USP30 ubiquitin-rhodamine cleavage. purified USP30, Ub-rhodamine cleavage fluorescence. hit rate 5.3% among 47,000. inhibition, % at 25 µM
USP17 block = human USP17-like deubiquitinase inhibition. A8MUK1. purified USP17, Ub-rhodamine cleavage fluorescence, 3 h. inhibition, % at 50 µM. hit rate 6.5% among 47,000. AID 1645855
USP28 inh = blocks human USP28 ubiquitin-rhodamine cleavage; purified USP28, Ub-rhodamine cleavage fluorescence, 30 min; Q96RU2; inhibition, % at 25 µM; AID 1645857; hit rate 3% among 47,000
Target sequence (Q96RU2 whole entry, looked up): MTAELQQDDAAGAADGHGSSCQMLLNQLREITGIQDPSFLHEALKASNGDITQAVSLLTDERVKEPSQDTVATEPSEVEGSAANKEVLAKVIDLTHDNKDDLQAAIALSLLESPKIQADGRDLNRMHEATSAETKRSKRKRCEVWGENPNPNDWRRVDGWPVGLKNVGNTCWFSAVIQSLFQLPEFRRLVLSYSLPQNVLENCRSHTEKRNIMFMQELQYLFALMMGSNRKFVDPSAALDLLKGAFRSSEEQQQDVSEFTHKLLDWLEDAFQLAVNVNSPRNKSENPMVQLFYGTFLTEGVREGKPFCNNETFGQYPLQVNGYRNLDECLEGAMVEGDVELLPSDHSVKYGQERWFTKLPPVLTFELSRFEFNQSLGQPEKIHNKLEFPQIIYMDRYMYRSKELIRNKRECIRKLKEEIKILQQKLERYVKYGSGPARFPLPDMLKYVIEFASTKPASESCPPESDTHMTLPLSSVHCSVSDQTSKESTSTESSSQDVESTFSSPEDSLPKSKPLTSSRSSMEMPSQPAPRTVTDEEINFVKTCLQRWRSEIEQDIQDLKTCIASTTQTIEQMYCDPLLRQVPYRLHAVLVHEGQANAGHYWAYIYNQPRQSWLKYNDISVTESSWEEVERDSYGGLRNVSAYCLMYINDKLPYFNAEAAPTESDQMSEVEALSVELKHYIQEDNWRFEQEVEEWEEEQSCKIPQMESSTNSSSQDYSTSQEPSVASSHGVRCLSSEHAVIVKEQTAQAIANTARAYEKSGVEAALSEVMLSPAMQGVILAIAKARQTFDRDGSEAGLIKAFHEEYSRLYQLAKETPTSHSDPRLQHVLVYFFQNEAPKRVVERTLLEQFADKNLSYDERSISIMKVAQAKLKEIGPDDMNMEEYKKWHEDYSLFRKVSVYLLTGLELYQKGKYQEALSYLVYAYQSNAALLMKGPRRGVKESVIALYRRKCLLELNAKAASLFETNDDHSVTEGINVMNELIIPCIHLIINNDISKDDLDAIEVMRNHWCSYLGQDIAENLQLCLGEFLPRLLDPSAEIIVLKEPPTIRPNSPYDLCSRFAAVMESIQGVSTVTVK
An asterisk follows results filed as active; x = not tested or not shown. No stated cut-off is given here; in the data, active means inhibition above about 30%; inactive means the rest.

SMILES | OTUD3 block | USP30 inh | USP17 block | USP28 inh
COc1ccc2c(c1)[nH]c1c(=O)n(Cc3cccnc3)cnc12 | 9.5 | 28.6 | 11.2 | 18.3
COc1ccc(C(=O)C(C)OC(=O)c2cccc(S(=O)(=O)Nc3cc([N+](=O)[O-])ccc3OC)c2)c(OC)c1 (centres undefined) | -0.1 | 31.0* | 7.2 | 17.6
O=C(CN(Cc1ccc(Cl)cc1)S(=O)(=O)c1ccc(Cl)cc1)N1CCOCC1 | 15.6 | 63.4* | 20.6 | 16.4
Cc1nc(CNC(=O)c2ccc(-c3noc(C4CC4)n3)cc2)no1 | -3.9 | -4.9 | -11.2 | -8.9
CCc1ccc(NC(=O)CSc2nnnn2-c2cccnc2)cc1 | 13.4 | 12.3 | -5.4 | 30.9*
CC(C)=CCc1c2c(c3occ(-c4ccc(O)c(O)c4)c(=O)c3c1O)C=CC(C)(C)O2 | 80.6* | 78.7* | 85.9* | 68.9*
Cn1c2ccc(F)cc2c2ncn(Cc3cccnc3)c(=O)c21 | 6.3 | 31.1* | -1.3 | 8.9
Cc1c(Cl)cccc1-n1ncc(C(=O)NCc2ccccc2Cl)c1C1CCNCC1 | -2.2 | 0.1 | -11.0 | -0.2
Cc1c(CC(=O)N2CCC[C@H]2C(=O)O)c(=O)oc2cc(O)ccc12 | -5.7 | x | -11.2 | x
COC(=O)C(C)Sc1ncnc2c1nnn2-c1ccc(OC)cc1 (centres undefined) | -4.6 | x | 37.4* | x
C=Cc1ccc(Cn2cccc(S(=O)(=O)N3CCCC3)c2=O)cc1 | 0.1 | -58.6 | 62.7* | 48.8*
CC(=O)c1ccc(N2CCN(C(=O)c3ccc(-c4noc(C)n4)cc3)CC2)cc1 | 0.0 | 1.3 | -0.3 | 0.0
Cc1ccc(C(CNC(=O)c2oc3ccc(F)cc3c2C)N2CCOCC2)cc1 (centres undefined) | -3.9 | -4.8 | -0.7 | -5.4
O=C(c1ccncc1F)N1Cc2ccnn2CC(COCC2CC2)C1 (centres undefined) | 4.6 | 9.1 | -12.8 | -0.4
O=C(Nc1cccn2cnnc12)c1cc(F)ccc1F | -7.5 | -12.1 | 7.1 | -4.1
O=C(Cc1cccc2ccccc12)NCc1ccc2[nH]c3c(c2c1)CCCC3 | -28.9 | -160.1 | -5.0 | -25.4
Cc1ccc(S(=O)(=O)N2CCC(C(=O)N3CCc4sccc4C3C)CC2)cc1 (centres undefined) | 0.3 | 9.7 | 4.6 | 9.9
Cc1nn(-c2cccc(Cl)c2)c(Cl)c1/C=C/c1nc2ccc([N+](=O)[O-])cc2s1 | -29.2 | -85.6 | -26.4 | -39.4
Cc1ccc(NC(=O)Cn2c(=O)n(CCCCC(=O)NCc3ccco3)c(=O)c3ccccc32)cc1C | -7.6 | 0.2 | 4.7 | -12.6
Cc1ccc(C(C)C)c(OCc2nc3ccccc3n2CC(C)C)c1 | 17.1 | 24.9 | 20.2 | 10.7
Cc1c(-c2nnc(-c3ccccc3Cl)o2)nnn1-c1ccccc1 | 5.8 | 80.8* | 2.8 | 34.8*
Cc1c(NC(=O)/C=C/c2cccc3ccccc23)cccc1[N+](=O)[O-] | -12.8 | -27.5 | -6.4 | -17.2
CCc1nnc(-c2nnc(NCCOc3ccccc3OC)c3ccccc23)o1 | 10.7 | 33.5* | 19.5 | 8.0
CC(C)NC(=O)COc1ccccc1-c1nnc(-c2ccccc2)o1 | 9.0 | 49.8* | 29.7 | 20.7
Cc1noc(-c2cccn(Cc3cccc(C(F)(F)F)c3)c2=O)n1 | 11.8 | 13.8 | 13.0 | 76.4*
SMILES | OTUD3 block | USP30 inh | USP17 block | USP28 inh
Cc1nc2nc(N(Cc3ccccc3)C(=O)C3CCCCC3)[nH]n2c(=O)c1C | -0.5 | 5.3 | 2.1 | -1.4
Cc1ncc(CO)c2c1Oc1nc(-c3cccc(Cl)c3)nc(SCC(=O)N3CCCCC3)c1C2 | 22.2 | -1.3 | 82.3* | 18.6
Cc1cc(C(=O)N[C@H]2[C@H](O)[C@H](O)C[C@@H]2c2ccccc2C)no1 | -3.7 | -0.9 | 2.0 | -9.9
CNC(=O)c1cc(C2CN(C(=O)c3cnc(N(C)C)nc3C)CCO2)nc2ccccc12 (centres undefined) | -0.1 | -17.7 | -9.1 | -12.4
COc1ccc(N2CCn3c(SCC(=O)Nc4cc(C)cc(C)c4)nnc32)cc1 | -2.9 | 34.7* | x | -6.2
CCCc1nc2sc3c(NCCc4ccc(OC)c(OC)c4)ncnc3c2c2c1CCC2 | -28.0 | -46.4 | -23.1 | 67.1*
Cc1cc(C)n2ncc(CN3CCOC(c4cccc(N)n4)C3)c2n1 (centres undefined) | -7.0 | -27.6 | -9.3 | -9.7
COc1ccc(NC(=O)C2Oc3ccc(C)cc3NC2=O)cc1Cl (centres undefined) | -5.7 | 15.9 | 75.1* | 25.9
Cc1oc(-c2ccc(Cl)cc2)cc1C(=O)Nc1ccccc1 | 14.8 | 34.8* | 21.0 | 13.8
O=C(Nc1cc(S(=O)(=O)Nc2ccc(Cl)cc2)ccc1O)c1cc2c(s1)CCC2 | 7.8 | 20.3 | 13.5 | 5.1
CCCS(=O)(=O)N1CCc2ccc(NC(=O)c3ccccc3)cc2C1 | -0.1 | -0.3 | 0.3 | 3.2
Cn1c(=O)n(CC(=O)N2CCCCC2)c2cccnc21 | 14.2 | 22.3 | 21.4 | 15.1
CSCCC(NC(=O)c1sccc1C)c1nnc2ccccn12 (centres undefined) | 11.7 | 40.6* | 14.7 | 12.7
COc1cc(CNCCC2=CCCCC2)ccc1Oc1nnnn1-c1ccccc1 | 12.2 | 15.1 | 12.3 | 9.9
Cc1cccc(C(=O)N2CCC(C(=O)c3ccc4c(c3)OCCO4)CC2)c1 | 11.8 | 26.5 | 6.5 | 30.5*
O=C(Cn1cnc2c(oc3ccccc32)c1=O)NCc1ccccc1Cl | 3.4 | -0.5 | 87.2* | 0.6
O=C(c1ccc(C23CC4CC(CC(C4)C2)C3)o1)N1CCCc2ccccc21 | 19.1 | 13.9 | 6.5 | 10.6
COc1cc(O)c2c(=O)oc3c(O)c(OC)cc(C)c3c2c1 | -9.2 | 12.6 | -5.9 | -8.8
COc1ccc(C(=O)NCCc2cccs2)cc1 | 10.2 | 13.9 | -3.0 | 9.4
Cc1ccc(-n2nc(C)c3c(C)cc(C(=O)NCc4cccs4)nc32)cc1 | 26.4 | 46.3* | 31.2* | 10.6
Cc1ccc2c(c1)c(=O)c(C(=O)c1ccc(F)cc1)cn2CC(=O)Nc1ccc2c(c1)OCCO2 | 1.4 | -2.1 | 69.9* | 8.0
COc1ccc(CCNC(=O)CSc2cc(=O)n(C)c3cc(Cl)ccc23)cc1OC | 4.4 | 29.8 | 37.6* | 5.9
OC(c1ccccn1)c1c[nH]c2ccccc12 (centres undefined) | -12.6 | -26.0 | -10.4 | -18.2
CO[C@H]1/C=C/[C@@](C)(O)/C=C/C(=O)O[C@H](C)[C@@H](C)CC/C=C/1C | 4.4 | 39.5* | -0.9 | 5.4
COc1ccc(NC(=O)c2nnn(-c3ccc(F)cc3)c2C)cc1 | 5.1 | 2.3 | 48.0* | 18.4
CCNCC(=O)Nc1cccc(Oc2ccccc2)c1 | 1.9 | 22.4 | 0.4 | 14.0
COc1ccc(NC(=O)Cn2cc(C(=O)c3ccccc3)c(=O)c3cc(Cl)ccc32)cc1OC | -7.8 | -10.7 | -1.4 | -15.7
Cn1c(N)c(C(=O)CN2CCN(C(c3ccccc3)c3ccccc3)CC2)c(=O)n(C)c1=O | 4.0 | 0.4 | -2.7 | 6.9
CN(C)CCNC(=O)c1ccc(N2CCc3ccccc32)s1 | -14.5 | -47.7 | -1.2 | 19.0
